# Test results as given in the supplement of paper PMC8728848.
# The full list was thinned out, with the strongest signals kept by preference.
# B1: CLECb-Precomplexed (Mus musculus), P43025 (protein)
# chain: MAKNGLVLCILVVSLLLDQTDGYPSRMKARKHSKRRVKAKDDDLKSQVEKLWREVNALKEMQALQTVCLRGTKVHKKCYLASEGLKHYHEANEDCISKGGTLVVPRNSDEINALRDYGKRSLPGVNDFWLGINDMVTEGKFLDVHGFAVSFLNWDRAQPSGGKRENCVLFSQSAQGKWSDEACRSSKRYICEFIIPTRTRPLEQKLISEEDLAANDILDYKDDDDKV
# Assays:
# Assay in all cases: glycan array binding signal (z-score within array); higher = stronger binding
# Conditions in all cases: glycan notation: IUPAC condensed, linker removed
# [1] = molecular target: Fuc(a1-2)Gal(b1-3)GlcNAc6S
# How it was run: (§1)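 The binding signal is a Z-score computed within each array. Data were drawn from 3228 arrays in the Consortium for Functional Glycomics database, restricted to those with a known protein sequence. Scores were averaged over arrays of the same protein sequence at different concentrations or buffers, and over linkers, and negative values can be taken as non-binding.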
# [2] = molecular target: Fuc(a1-2)Gal(b1-4)GlcNAc(b1-2)Man(a1-3)[Fuc(a1-2)Gal(b1-4)GlcNAc(b1-2)Man(a1-6)]Man(b1-4)GlcNAc(b1-4)GlcNAc
# How it was run: as §1
# [3] = molecular target: Fuc(a1-2)Gal6S(b1-3)GlcNAc
# How it was run: as §1
# [4] = molecular target: Fuc(a1-2)[GalNAc(a1-3)]Gal(b1-4)Glc
# How it was run: as §1
# [5] = molecular target: Fuc(a1-2)[GalNAc(a1-3)]Gal(b1-4)GlcNAc(b1-2)Man(a1-3)[Fuc(a1-2)[GalNAc(a1-3)]Gal(b1-4)GlcNAc(b1-2)Man(a1-6)]Man(b1-4)GlcNAc(b1-4)GlcNAc
# How it was run: as §1
# [6] = molecular target: Fuc(a1-2)[GalNAc(b1-3)]Gal
# How it was run: as §1
# [7] = molecular target: Fuc(a1-3)[Gal(b1-4)]GlcNAc
# How it was run: as §1
# [8] = molecular target: Fuc(a1-3)[Gal(b1-4)]GlcNAc(b1-6)[Gal(b1-3)GlcNAc(b1-3)]Gal(b1-4)Glc
# How it was run: as §1
# [9] = molecular target: Fuc(a1-3)[Gal3S(b1-4)]GlcNAc6S
# How it was run: as §1
# [10] = molecular target: Gal(a1-3)Gal(b1-3)GlcNAc(b1-3)GalNAc
# How it was run: as §1
# [11] = molecular target: Gal(a1-3)Gal(b1-3)[Fuc(a1-4)]GlcNAc(b1-2)Man(a1-3)[Gal(a1-3)Gal(b1-3)[Fuc(a1-4)]GlcNAc(b1-2)Man(a1-6)]Man(b1-4)GlcNAc(b1-4)GlcNAc
# How it was run: as §1
# Gal(a1-3)GalNAc = molecular target: Gal(a1-3)GalNAc
# How it was run: as §1
# [12] = molecular target: Gal(b1-3)GlcNAc(b1-3)Gal(b1-3)GlcNAc
# How it was run: as §1
# [13] = molecular target: Gal(b1-3)GlcNAc(b1-3)Gal(b1-4)GlcNAc(b1-2)Man(a1-3)[Gal(b1-3)GlcNAc(b1-3)Gal(b1-4)GlcNAc(b1-2)Man(a1-6)]Man(b1-4)GlcNAc(b1-4)GlcNAc
# How it was run: as §1
# [14] = molecular target: Gal(b1-3)GlcNAc(b1-6)[Gal(b1-3)]GalNAc
# How it was run: as §1
# [15] = molecular target: Gal(b1-3)[Fuc(a1-4)]GlcNAc(b1-2)Man
# How it was run: as §1
# [16] = molecular target: Gal(b1-3)[Fuc(a1-4)]GlcNAc(b1-2)Man(a1-3)[Gal(b1-3)[Fuc(a1-4)]GlcNAc(b1-2)Man(a1-6)]Man(b1-4)GlcNAc(b1-4)[Fuc(a1-6)]GlcNAc
# How it was run: as §1
# [17] = molecular target: Gal(b1-3)[Fuc(a1-4)]GlcNAc(b1-3)Gal(b1-3)[Fuc(a1-4)]GlcNAc
# How it was run: as §1
# [18] = molecular target: Gal(b1-4)GlcNAc(b1-2)Man(a1-3)[GlcNAc(b1-2)Man(a1-6)]Man(b1-4)GlcNAc(b1-4)GlcNAc
# How it was run: as §1
# [19] = molecular target: Gal(b1-4)GlcNAc(b1-2)[Gal(b1-4)GlcNAc(b1-6)]Man(a1-6)[Gal(b1-4)GlcNAc(b1-2)Man(a1-3)]Man(b1-4)GlcNAc(b1-4)GlcNAc
# How it was run: as §1
# [20] = molecular target: Gal(b1-4)GlcNAc(b1-3)Gal(b1-4)Glc
# How it was run: as §1
# [21] = molecular target: Gal(b1-4)GlcNAc(b1-3)Gal(b1-4)GlcNAc(b1-2)Man(a1-3)[Gal(b1-4)GlcNAc(b1-3)Gal(b1-4)GlcNAc(b1-2)Man(a1-6)]Man(b1-4)GlcNAc(b1-4)GlcNAc
# How it was run: as §1
# [22] = molecular target: Gal(b1-4)GlcNAc(b1-3)Gal(b1-4)GlcNAc(b1-3)Gal(b1-4)GlcNAc(b1-2)[Gal(b1-4)GlcNAc(b1-3)Gal(b1-4)GlcNAc(b1-3)Gal(b1-4)GlcNAc(b1-6)]Man(a1-6)[Gal(b1-4)GlcNAc(b1-3)Gal(b1-4)GlcNAc(b1-3)Gal(b1-4)GlcNAc(b1-2)Man(a1-3)]Man(b1-4)GlcNAc(b1-4)[Fuc(a1-6)]GlcNAc
# How it was run: as §1
# [23] = molecular target: Gal(b1-4)GlcNAc(b1-3)Gal(b1-4)GlcNAc(b1-3)Gal(b1-4)GlcNAc(b1-3)Gal(b1-4)GlcNAc(b1-3)Gal(b1-4)GlcNAc(b1-2)Man(a1-3)[Gal(b1-4)GlcNAc(b1-3)Gal(b1-4)GlcNAc(b1-3)Gal(b1-4)GlcNAc(b1-3)Gal(b1-4)GlcNAc(b1-3)Gal(b1-4)GlcNAc(b1-2)Man(a1-6)]Man(b1-4)GlcNAc(b1-4)GlcNAc
# How it was run: as §1
# [24] = molecular target: Gal(b1-4)GlcNAc(b1-3)Gal(b1-4)GlcNAc(b1-3)Gal(b1-4)GlcNAc(b1-3)Gal(b1-4)GlcNAc(b1-3)Gal(b1-4)GlcNAc(b1-2)[Gal(b1-4)GlcNAc(b1-3)Gal(b1-4)GlcNAc(b1-3)Gal(b1-4)GlcNAc(b1-3)Gal(b1-4)GlcNAc(b1-3)Gal(b1-4)GlcNAc(b1-6)]Man(a1-6)[Gal(b1-4)GlcNAc(b1-3)Gal(b1-4)GlcNAc(b1-3)Gal(b1-4)GlcNAc(b1-3)Gal(b1-4)GlcNAc(b1-3)Gal(b1-4)GlcNAc(b1-2)Man(a1-3)]Man(b1-4)GlcNAc(b1-4)[Fuc(a1-6)]GlcNAc
# How it was run: as §1
# [25] = molecular target: Gal3S(b1-4)[Fuc(a1-3)]Glc6S
# How it was run: as §1
# [26] = molecular target: Gal3S(b1-4)[Fuc(a1-3)]GlcNAc6S
# How it was run: as §1
# Gal3S6S(b1-4)GlcNAc = molecular target: Gal3S6S(b1-4)GlcNAc
# How it was run: as §1
# Gal6S(b1-4)Glc6S = molecular target: Gal6S(b1-4)Glc6S
# How it was run: as §1
# Gal6S(b1-4)GlcNAc6S = molecular target: Gal6S(b1-4)GlcNAc6S
# How it was run: as §1
# [27] = molecular target: GalNAc(b1-4)GlcNAc(b1-2)Man(a1-3)[GalNAc(b1-4)GlcNAc(b1-2)Man(a1-6)]Man(b1-4)GlcNAc(b1-4)GlcNAc
# How it was run: as §1
# [28] = molecular target: GlcNAc(a1-4)Gal(b1-4)GlcNAc(b1-3)Gal(b1-4)GlcNAc
# How it was run: as §1
# [29] = molecular target: GlcNAc(b1-3)Gal(b1-4)GlcNAc(b1-2)Man(a1-3)[GlcNAc(b1-3)Gal(b1-4)GlcNAc(b1-2)Man(a1-6)]Man(b1-4)GlcNAc(b1-4)[Fuc(a1-6)]GlcNAc
# How it was run: as §1
# [30] = molecular target: GlcNAc(b1-3)Gal(b1-4)GlcNAc(b1-3)Gal(b1-4)GlcNAc(b1-3)Gal(b1-4)GlcNAc(b1-2)Man(a1-3)[GlcNAc(b1-3)Gal(b1-4)GlcNAc(b1-3)Gal(b1-4)GlcNAc(b1-3)Gal(b1-4)GlcNAc(b1-2)Man(a1-6)]Man(b1-4)GlcNAc(b1-4)[Fuc(a1-6)]GlcNAc
# How it was run: as §1
# GlcNAc(b1-3)Man = molecular target: GlcNAc(b1-3)Man
# How it was run: as §1
# [31] = molecular target: GlcNAc(b1-3)[GlcNAc(b1-4)][GlcNAc(b1-6)]GlcNAc
# How it was run: as §1
# [32] = molecular target: GlcNAc(b1-4)Gal(b1-4)GlcNAc
# How it was run: as §1
# [33] = molecular target: GlcNAc(b1-4)GlcNAc(b1-4)GlcNAc
# How it was run: as §1
# [34] = molecular target: GlcNAc(b1-4)GlcNAc(b1-4)GlcNAc(b1-4)GlcNAc(b1-4)GlcNAc(b1-4)GlcNAc
# How it was run: as §1
# [35] = molecular target: Neu5Ac(a2-3)Gal(b1-3)GlcNAc(b1-2)Man(a1-3)[GlcNAc(b1-4)][Neu5Ac(a2-3)Gal(b1-3)GlcNAc(b1-2)Man(a1-6)]Man(b1-4)GlcNAc(b1-4)GlcNAc
# How it was run: as §1
# [36] = molecular target: Neu5Ac(a2-3)Gal(b1-4)GlcNAc(b1-2)Man(a1-3)[Neu5Ac(a2-6)Gal(b1-4)GlcNAc(b1-2)Man(a1-6)]Man(b1-4)GlcNAc(b1-4)GlcNAc
# How it was run: as §1
# [37] = molecular target: Neu5Ac(a2-3)Gal6S(b1-4)GlcNAc
# How it was run: as §1
# [38] = molecular target: Neu5Ac(a2-3)[GalNAc(b1-4)]Gal(b1-4)GlcNAc
# How it was run: as §1
# Neu5Ac(a2-6)Gal = molecular target: Neu5Ac(a2-6)Gal
# How it was run: as §1
# [39] = molecular target: Neu5Ac(a2-6)Gal(b1-4)GlcNAc(b1-2)Man(a1-3)Man(b1-4)GlcNAc(b1-4)GlcNAc
# How it was run: as §1
# [40] = molecular target: Neu5Ac(a2-6)Gal(b1-4)GlcNAc(b1-2)Man(a1-3)[Neu5Ac(a2-3)Gal(b1-4)GlcNAc(b1-2)Man(a1-6)]Man(b1-4)GlcNAc(b1-4)GlcNAc
# How it was run: as §1
# [41] = molecular target: Neu5Ac(a2-6)Gal(b1-4)GlcNAc(b1-2)Man(a1-3)[Neu5Ac(a2-6)Gal(b1-4)GlcNAc(b1-2)Man(a1-6)]Man(b1-4)GlcNAc(b1-4)[Fuc(a1-6)]GlcNAc
# How it was run: as §1
# [42] = molecular target: Neu5Ac(a2-6)Gal(b1-4)GlcNAc(b1-3)Gal(b1-4)GlcNAc(b1-3)Gal(b1-4)GlcNAc(b1-2)Man(a1-3)[Neu5Ac(a2-6)Gal(b1-4)GlcNAc(b1-3)Gal(b1-4)GlcNAc(b1-3)Gal(b1-4)GlcNAc(b1-2)Man(a1-6)]GalNAc
# How it was run: as §1
binder,measurement,setting,value
B1,glycan array binding signal (z-score),[1],-0.588
same,glycan array binding signal (z-score),[2],2.16
same,glycan array binding signal (z-score),[3],-0.377
same,glycan array binding signal (z-score),[4],-0.431
same,glycan array binding signal (z-score),[5],-0.336
same,glycan array binding signal (z-score),[6],-0.291
same,glycan array binding signal (z-score),[7],0.129
same,glycan array binding signal (z-score),[8],0.092
same,glycan array binding signal (z-score),[9],-0.231
same,glycan array binding signal (z-score),[10],0.142
same,glycan array binding signal (z-score),[11],9.55
same,glycan array binding signal (z-score),Gal(a1-3)GalNAc,-0.387
same,glycan array binding signal (z-score),[12],-0.229
same,glycan array binding signal (z-score),[13],0.774
same,glycan array binding signal (z-score),[14],-0.462
same,glycan array binding signal (z-score),[15],-0.166
same,glycan array binding signal (z-score),[16],2.08
same,glycan array binding signal (z-score),[17],0.004
same,glycan array binding signal (z-score),[18],-0.209
same,glycan array binding signal (z-score),[19],2.03
same,glycan array binding signal (z-score),[20],-0.229
same,glycan array binding signal (z-score),[21],2.63
same,glycan array binding signal (z-score),[22],3.07
same,glycan array binding signal (z-score),[23],2.1
same,glycan array binding signal (z-score),[24],11.2
same,glycan array binding signal (z-score),[25],3.47
same,glycan array binding signal (z-score),[26],0.004
same,glycan array binding signal (z-score),Gal3S6S(b1-4)GlcNAc,-0.251
same,glycan array binding signal (z-score),Gal6S(b1-4)Glc6S,0.254
same,glycan array binding signal (z-score),Gal6S(b1-4)GlcNAc6S,0.049
same,glycan array binding signal (z-score),[27],0.242
same,glycan array binding signal (z-score),[28],-0.295
same,glycan array binding signal (z-score),[29],-0.522
same,glycan array binding signal (z-score),[30],-0.255
same,glycan array binding signal (z-score),GlcNAc(b1-3)Man,-0.185
same,glycan array binding signal (z-score),[31],-0.456
same,glycan array binding signal (z-score),[32],-0.159
same,glycan array binding signal (z-score),[33],-0.15
same,glycan array binding signal (z-score),[34],-0.322
same,glycan array binding signal (z-score),[35],-0.444
same,glycan array binding signal (z-score),[36],-0.245
same,glycan array binding signal (z-score),[37],-0.618
same,glycan array binding signal (z-score),[38],-0.321
same,glycan array binding signal (z-score),Neu5Ac(a2-6)Gal,-0.301
same,glycan array binding signal (z-score),[39],0.007
same,glycan array binding signal (z-score),[40],-0.03
same,glycan array binding signal (z-score),[41],2.94
same,glycan array binding signal (z-score),[42],3.49
